Data from PubChem BioAssay AID651812 (National Center for Advancing Translational Sciences (NCATS), 2012).
Screen size: about 2,100 compounds; about 650 (31%) were called active. Inconclusive results (about 16%) are left out. Some of the results follow. Values without a mark were called inactive. Calls come from the whole dose curve; as a rule, active = well fitted inhibition curve with a large enough effect; inconclusive = small, poorly fitted or top-dose-only effect; inactive = flat fitted curve, though single readings scatter.

Assay: qHTS for inhibitors of Vif-A3G interactions: Cherry picks; note: nearly all actives have a fitted effect of over 80% in size; for activity, negative = fluorescence increase: % of control where 0% means no effect
Conditions: HeLa A3G-eYFP + Vif (tagged APOBEC3G with the HIV-1 protein that degrades it), 24 h; Potency: eYFP fluorescence increase; series mostly up to 36.9 µM; activity, negative = fluorescence increase: at the top concentration
Procedure, shortened: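 Cherry-picked compounds tested at several concentrations on A3G-eYFP/Vif HeLa cells for 24 hours; loss of Vif-driven degradation read as eYFP fluorescence by cytometric plate imaging, 488 nm excitation, 500-530 nm emission.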
Potency is the fitted concentration of half-maximal effect.

| SMILES | activity, negative = fluorescence increase | Potency |
| --- | --- | --- |
| O=C(Nc1ccccc1-c1nc2ccccc2[nH]1)c1ccc(N2C(=O)CCC2=O)cc1 | – | 23.1 µM (active) |
| CCc1ccc(C(=O)/C=C/c2ccc([N+](=O)[O-])o2)cc1 | – | 14 µM (active) |
| Cc1nnc(N2C(=O)c3cccc4c([N+](=O)[O-])ccc(c34)C2=O)s1 | – | 18.4 µM (active) |
| CC(=O)c1cccc(-c2ccnc3c2CC(C(=O)NCC2CC2)O3)c1 (stereo not drawn) | -3.12% | – |
| CCN(c1ccc(NC(=O)CCc2nc3sc4c(c3c(=O)[nH]2)CCCC4)cc1)C(C)C | -3.33% [at 46.1 µM] | – |
| COc1ccc(-c2nnc(NC(=O)c3ccc([N+](=O)[O-])o3)o2)c(OC)c1 | -1.94% [at 46.1 µM] | – |
| COc1ccc(NC(=O)CSc2nc3c(oc4ccccc43)c(=O)n2Cc2ccco2)cc1Cl | – | 14.6 µM (active) |
| N#C/C(=C/c1ccc(-c2ccc([N+](=O)[O-])cc2)o1)C(=O)Nc1nc(-c2cccs2)cs1 | -19.8% [at 46.1 µM] | – |
| CC(C)(C)C(=O)Nc1sc2c(c1C#N)CCN(Cc1ccccc1)C2 | -0.815% [at 46.1 µM] | – |
| CC12CC3CC(C)(C1)CC(C(=O)NC(=S)N1CCOCC1)(C3)C2 | -2.7% | – |
| Cc1ccc(C(=O)O)cc1Nc1nc2ccccc2n2nnnc12 | -17.3% [at 46.1 µM] | – |
| Cc1ccc2oc(/N=C(\N)NC(=O)C(C)(C)C)nc2c1 | -6.59% [at 46.1 µM] | – |
| CC(C)n1cc(/C=C/c2cc[n+](C)cc2)c2ccccc21 | – | 0.25 µM (active) |
| COc1ccc(N(C(=O)C(C)C)S(=O)(=O)c2cccs2)cc1 | 0.154% | – |
| CCc1ccc(NC(=O)/C(C#N)=C/c2cc3ccc(C)cc3nc2N2CCOCC2)cc1 | – | 14.6 µM (active) |
| O=C(O)CSc1c2ccccc2cc2ccccc12 | -2.38% | – |
| Cc1ccc(C(=O)CSC2=C(C#N)C(c3ccco3)C3=C(CCCC3=O)N2)cc1 (stereo not drawn) | -2.89% | – |
| CC(=O)Nc1ccc2c(c1)Cc1ccc(Cl)cc1-2 | -2.7% [at 46.1 µM] | – |
| S=C(Nc1cccc2ccccc12)NN1CCCCCC1 | 10.3% [at 46.1 µM] | – |
| O=C(Nc1ncccn1)c1ccc([N+](=O)[O-])o1 | -21.8% | – |
| C=CCN=c1scc(-c2ccc(F)cc2)n1/N=C/c1ccccn1 | 4.34% [at 46.1 µM] | – |
| COc1ccc(N=Cc2oc3ccc4ccccc4c3c2O)cc1 | – | 7.31 µM (active) |
| COc1cccc(C(=O)Nc2ccc(N3CCCC3)cc2)c1 | -6.33% | – |
| Cc1ccccc1NC(=O)c1ccc2c(c1)c(C)c(C)n2Cc1ccccc1 | -2.97% [at 46.1 µM] | – |
| NC(=O)CSc1nc2c(sc3ccccc32)c(=O)n1CCCC(=O)NCC1CCCO1 (stereo not drawn) | -1.95% [at 46.1 µM] | – |
| COc1ccc2c(c1)c1nc3ccccc3nc1n2CC(=O)OC(C)C | – | 3.66 µM (active) |

| SMILES | activity, negative = fluorescence increase | Potency |
| --- | --- | --- |
| CCCCN(C(=O)c1ccc([N+](=O)[O-])s1)c1c(N)n(CCCC)c(=O)[nH]c1=O | 3.16% [at 46.1 µM] | – |
| CN(C)c1ccc(C=C2SC(=S)NC2=O)cc1 | – | 11.2 µM (active) |
| CCN(CC)c1ccc(NC(=O)CSc2nc(C3CC3)nc3ccccc23)cc1C | -9.93% | – |
| CC(=O)c1cccc(-c2ccnc3c2CC(C(=O)NCC2CCOCC2)O3)c1 (stereo not drawn) | -5.46% | – |
| COc1cc2c(cc1OC)CN(C(=O)c1cc(=O)c3ccccc3o1)CC2 | 1.2% | – |
| Cc1ccc(S(=O)(=O)Nc2cc(Cl)c(O)c3ncccc23)cc1 | -0.848% | – |
| CCN(CC)c1ccc2cc(-c3nnc(-c4ccccc4)o3)c(=O)oc2c1 | – | 0.627 µM (active) |
| CCCN1CCc2c(sc(NC(=O)c3ccc(S(=O)(=O)N(C)c4ccccc4)cc3)c2C(=O)NC)C1 | – | 18.4 µM (active) |
| Cc1sc2ncnc(SCC(=O)NC(C)(C)C)c2c1C | 0.117% [at 46.1 µM] | – |
| CCN(CC)C(=O)Cn1c(C)c(/C=C/c2cc[n+](C)cc2)c2ccccc21 | – | 12.5 µM (active) |
| C=C(C)CNC(=S)NNC(=O)c1ccco1 | -0.874% | – |
| COc1cc(/C=C2\SC(=Nc3ccccc3)NC2=O)cc(Cl)c1O | – | 20.6 µM (active) |
| Cc1cc2nc(SCCOC(=O)Nc3cccc(Cl)c3)nc(C)c2cc1C | 4.01% [at 46.1 µM] | – |
| CC(NC(=O)c1ccc(Nc2nc3ccccc3n3nnnc23)cc1)c1ccccc1 (stereo not drawn) | – | 18.4 µM (active) |
| COc1cc(OC)c(/C=C/c2ccnc3ccccc23)c(OC)c1 | -10% [at 46.1 µM] | – |
| CCOc1ccc(NC(=O)/C(C#N)=C/c2ccc(N3CCCC3)c(C)c2)cc1 | – | 6.51 µM (active) |
| CC[n+]1c(C=C2C=C(C)OC(C)=C2)sc2ccccc21 | – | 8.2 µM (active) |
| Cc1cc(/C=C2\SC(=S)N(Cc3ccco3)C2=O)c(C)n1-c1cccnc1 | – | 23.1 µM (active) |
| CCN1CCc2c(sc(-n3cccc3)c2C(C)NC(=O)Nc2ccc(C(=O)OC)cc2)C1 (stereo not drawn) | 10.3% [at 46.1 µM] | – |
| Cc1ccc(O)c(Nc2c3ccccc3nc3ccccc23)c1 | -3.08% [at 46.1 µM] | – |
| Cn1c(=O)c2c(nc(NC3CCCC3)n2C)n(C)c1=O | -11.2% [at 46.1 µM] | – |
| Cn1c(N)c(-c2ccccc2)c2ccc([N+](=O)[O-])cc2c1=O | – | 15.8 µM (active) |
| COC(=O)c1ccc(Oc2cc(C)nc(SC)n2)cc1 | -10.7% | – |
| COc1ccc(NS(=O)(=O)c2cc(NC(=O)c3ccc(=O)[nH]c3)ccc2N2CCCC2)cc1 | -9.79% | – |
| Cc1ccc(NC(=S)N=Nc2c(O)n(C)c3ccc(S(=O)(=O)N4CCOCC4)cc23)cc1 | 3.95% [at 46.1 µM] | – |
| C=CCNc1nc2cc(-c3cccc(Cl)c3)sc2c(=O)n1C | 0.835% | – |

| SMILES | activity, negative = fluorescence increase | Potency |
| --- | --- | --- |
| CSc1nsc(/C=C/Nc2ccc(O)cc2C)c1C#N | – | 20.6 µM (active) |
| Cc1cc(NC(=O)/C(C#N)=C/c2ccc(-c3ccc(SC(F)F)cc3)o2)n(-c2ccccc2)n1 | – | 10.3 µM (active) |
| O=C(Nc1nc(-c2ccccn2)cs1)C1CCCC1 | 2.08% [at 46.1 µM] | – |
| COc1ccc(-n2cc3c(-c4cccc(Br)c4)nnc(C)c3n2)cc1 | -8.67% [at 46.1 µM] | – |
| C=CCSc1nc2ccccc2n1C(=O)/C=C/c1cc(OC)c(OC)c(OC)c1 | 2.28% | – |
| COc1cc(C(=O)c2ccc3c(c2)OCO3)cc(OC)c1OC | -6.58% | – |
| COc1ccc(-c2cc(NC(C)=O)c3ncc(-c4cc(OC)c(OC)c(OC)c4)n3c2)cn1 | -25.2% | – |
| CS(=O)(=O)N1N=C(c2ccccc2)CC1c1ccc2c(c1)OCO2 (stereo not drawn) | – | 14 µM (active) |
| CCOC(=O)c1c(Nc2ccc(Cl)cc2)sc(/C=C2\C=Nc3ccccc32)c1O | – | 13 µM (active) |
| CS(=O)(=O)N(CC(=O)N1CCN(Cc2ccccc2)CC1)c1ccccc1F | 1.65% [at 46.1 µM] | – |
| COc1ccc(CN2C(=O)C(C)Nc3ncnc(N4CCc5ccccc5C4)c32)cc1 (stereo not drawn) | 0.817% | – |
| O=C1N/C(=C\c2ccccc2)c2ccccc21 | -6.2% | – |
| COCCNC(=O)C(=O)Nc1ccc2c(c1)N(S(=O)(=O)c1cccs1)CCC2 | -0.781% | – |
| CC(C)COc1ccc(C(=O)N/C(=C/c2cccc([N+](=O)[O-])c2)C(=O)O)cc1 | -7.22% | – |
| CC(=O)Nc1ccc(-c2ccnc3c2CC(C(=O)Nc2cccc(N(C)C)c2)O3)cc1 (stereo not drawn) | -0.193% | – |
| N#C/C(=C/c1cccs1)c1ccccn1 | – | 14 µM (active) |
| Cc1sc2nc(CSCC(=O)Nc3ccccc3C#N)[nH]c(=O)c2c1C | -16% [at 46.1 µM] | – |
| O=C(N/N=C/c1ccc2c(c1)OCO2)c1cc(-c2ccncc2)nc2ccccc12 | -7.14% | – |
| CCOC(=O)N1CCC(Nc2nc3ccccc3nc2NS(=O)(=O)c2ccc(Cl)cc2)CC1 | 0.827% [at 46.1 µM] | – |
| COc1ccc2[nH]c3c(c2c1)CCNC3c1ccc([N+](=O)[O-])o1 (stereo not drawn) | – | 18.4 µM (active) |
| Cc1ccc(CSc2nc(-c3ccc(C(C)(C)C)cc3)nc3cc(=O)[nH]n23)cc1 | 0.591% [at 46.1 µM] | – |
| CCc1c(C)nc(SCC(=O)c2cccs2)c(C#N)c1C | -25.4% | – |
| COc1ccccc1CCC(=O)Nc1ccc2c(c1)c(=O)n(C)n2-c1cccs1 | -14.5% | – |
| CCCN1C(=O)/C(=C\C=C2\N(CC)c3ccccc3C2(C)C)SC1=S | – | 3.26 µM (active) |
| C=CCN1C(=O)/C(=C\C=C2\N(C)c3ccccc3C2(C)C)SC1=S | – | 0.651 µM (active) |
| CCCn1c(CN2CCN(C(=O)OCC)CC2)nc2cc(NC(=O)C(C)C)ccc21 | 0.103% | – |

| SMILES | activity, negative = fluorescence increase | Potency |
| --- | --- | --- |
| CCOc1ccc2nc(N3C(=O)/C(=C/c4ccc(Cl)cc4)NC3=S)sc2c1 | – | 11.6 µM (active) |
| CCOc1ccc(-c2cc(C(F)(F)F)c(C#N)c(SCC(=O)Nc3ccccc3)n2)cc1 | – | 18.4 µM (active) |
| c1ccc(C2CNCc3c2ccc2ccccc32)cc1 (stereo not drawn) | -2.66% | – |
| Cc1ccc(-c2nc3ncccc3o2)cc1NC(=O)c1ccc([N+](=O)[O-])o1 | 0.107% [at 46.1 µM] | – |
| Cc1ccc(NC(=O)C(=Cc2ccc(C(=O)O)cc2)C(=O)Nc2ccc(C)cc2C)c(C)c1 | -3.15% | – |
| CCCOc1ccccc1C1CC(=O)Nc2cc3c(cc21)OCO3 (stereo not drawn) | 2.79% | – |
| COc1cc(-c2nc3ccc(C)cn3c2NCc2ccccc2)ccc1SC1CCCCC1 | 4.07% | – |
| COC(=O)c1sccc1NC(=S)Nc1cc(C)cc(C)c1 | 7.51% [at 46.1 µM] | – |
| COc1ccc(C2CC(c3ccncc3)=NN2c2ccc(S(N)(=O)=O)cc2)cc1 (stereo not drawn) | – | 10.3 µM (active) |
| Cc1ccc(Cl)cc1NC(=O)Nc1cn(CC(C)C)c(=O)c2ccccc12 | 0.562% [at 46.1 µM] | – |
| CC(/C=N/NC(=O)c1cccc(F)c1)=C\c1ccccc1 | -11.1% | – |
| COc1cc(/C=C(/C(=O)c2cccs2)c2nc3ccccc3[nH]2)ccc1O | -7.69% | – |
| COc1cccc(OCc2nc3ncc(Br)cc3[nH]2)c1 | -5.34% | – |
| COc1cc(-c2cnc3c(NC(C)=O)cc(-c4ccccc4CN(C)C)cn23)cc(OC)c1OC | -4.76% | – |
| O=[N+]([O-])c1cc(O)c2ncccc2c1 | -0.625% | – |
| COc1ccc(/C=N\NC(=O)c2ccccc2F)cc1COc1ccc(F)cc1F | -9.87% | – |
| Cc1c(-c2nnc(SCC(=O)Nc3ccccc3F)o2)nnn1-c1ccc(F)cc1 | – | 23.1 µM (active) |
| COc1cccc(C(=O)c2sc3nc(-c4ccccc4)cc(C(F)(F)F)c3c2N)c1 | – | 1.64 µM (active) |
| CN(C)c1ccc(/C=C(/C#N)C(=O)NCc2ccccc2)o1 | – | 14.6 µM (active) |
| COc1ccc(-c2cc(-c3cccs3)nc3sc(C#N)c(N)c23)cc1 | – | 16.4 µM (active) |
| CCCOc1ccc2cc(C(=O)NCc3ccccc3)c(=O)oc2c1 | -0.451% [at 46.1 µM] | – |
| COc1ccc(C(=O)Nc2cc(C(C)=O)c(/C=C/N(C)C)oc2=O)cc1 | – | 15.8 µM (active) |
| COc1cc(/C=C/C(=O)c2ccc([N+](=O)[O-])o2)ccc1O | -11.6% | – |
| O=C(CSc1nc2ccccc2s1)c1cc2ccccc2o1 | -7.76% [at 46.1 µM] | – |
| CCSC1=N/C(=C\C=C2/Oc3ccccc3N2CC)C(=O)S1 | – | 14.6 µM (active) |
